PubChem BioAssay
The source made the active and inactive calls. How the calls were made is not given here.

test system: Aerobactin synthetase IucA (Klebsiella pneumoniae hvKP1); assay: Biochemical IucA enzyme inhibition primary screen of the Spectrum library (AID 1346200); conditions: malachite green pyrophosphate, A620, at 8 µM, active compounds read low;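 further: 100% = wells without compound and 0% = wells lacking enzyme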

Compound | activity remaining
C[C@H]1C(=O)CCC2[C@]3(C)CC[C@@]4(C)C5CC(C)(C)CC[C@]5(C)CC[C@]4(C)C3CC[C@@]21C (stereo not given in full) | 105% (inactive)
COc1c(-c2coc3cc4c(cc3c2=O)CC(OC(C)=O)C(C)(C)O4)ccc2c1C=CC(C)(C)O2 (stereo not given) | 103% (inactive)
CC(C(=O)O)c1ccc(N2Cc3ccccc3C2=O)cc1 (stereo not given) | 103% (inactive)
C=C[C@@]1(C)CC(=O)[C@@]2(O)[C@](C)(O1)[C@@H](OC(C)=O)[C@@H](O)C1C(C)(C)CC[C@H](O)[C@@]12C (stereo not given in full) | 82.4% (inactive)
COC(=O)c1c(C)cc(OC)cc1O | 98.9% (inactive)
CC[C@]12C=CCN3CC[C@@]4(c5ccc(OC)cc5N(C)C4[C@@](O)(C(=O)OC)[C@@H]1OC(C)=O)[C@@H]32 (stereo not given in full) | 112% (inactive)
CC(C)[C@H](N)C(=O)OCCOCn1cnc2c(=O)[nH]c(N)nc21 | 122% (inactive)
C/C=C1\[C@H]2C=C(C)C[C@]1(N)c1ccc(=O)[nH]c1C2 | 122% (inactive)
COC(=O)/C(=C1\OC(=O)C(c2ccccc2)C1=O)c1ccccc1 (stereo not given) | 106% (inactive)
Cc1ccc(S(=O)(=O)NC(=O)NN2CC3CCCC3C2)cc1 (stereo not given) | 121% (inactive)
COC1C(O)C(O)C(O)[C@@H](O)C1O (stereo not given in full) | 106% (inactive)
C[C@]12CCC3c4ccc(O)cc4CCC3C1CC[C@@H]2O (stereo not given in full) | 125% (inactive)
O=C(Cc1cccs1)NC1C(=O)N2C(C(=O)[O-])=C(C[n+]3ccccc3)CSC12 (stereo not given) | 109% (inactive)
O=c1c2cc(O)c(O)cc2oc2cc(O)c(C3O[C@H](CO)[C@H](O)[C@@H](O)[C@H]3O)c(O)c12 (stereo not given in full) | 93.6% (inactive)
CC(=O)O[C@@H]1CC2C(C)(C)C(=O)C3OC3[C@]2(C)C2CC[C@@]3(C)[C@H](c4ccoc4)OC(=O)C4OC43[C@@]21C (stereo not given in full) | 101% (inactive)
CC(CCC(=O)O)[C@H]1CCC2C3C(C[C@H](O)[C@@]21C)[C@@]1(C)CC[C@@H](O)C[C@H]1C[C@H]3O (stereo not given in full) | 99.6% (inactive)
CCOC(=O)[C@H](CCc1ccccc1)N[C@H](C)C(=O)N1C2CCCCC2C[C@H]1C(=O)O (stereo not given in full) | 119% (inactive)
O=C(O[C@@H]1Cc2c(O)cc(O)cc2O[C@@H]1c1cc(O)c(O)c(O)c1-c1c([C@H]2Oc3cc(O)cc(O)c3C[C@H]2O)cc(O)c(O)c1O)c1cc(O)c(O)c(O)c1 | 119% (inactive)

Compound | activity remaining
COc1cc(C)c2c(c1C=O)Oc1c(c(C)c(O)c3c1C(O)OC3=O)OC2=O (stereo not given) | 114% (inactive)
CN(C)CCOc1ccc(/C(=C(/CCCl)c2ccccc2)c2ccccc2)cc1 | 112% (inactive)
COc1cccc2c1C(=O)c1c(O)c3c(c(O)c1C2=O)C[C@@](O)(C(C)=O)C[C@@H]3O[C@H]1C[C@H](N)[C@H](O)[C@H](C)O1 | 75.3% (inactive)
COc1cc(OC)cc(OC)c1 | 117% (inactive)
CC(=O)[C@H]1CCC2C3CCC4=CC(=O)CC[C@]4(C)C3CC[C@@]21C (stereo not given in full) | 106% (inactive)
O=c1cc(-c2cc(O)c(O)c(O)c2)oc2cc(O)cc(O)c12 | 101% (inactive)
CCCc1nn(C)c2c(=O)[nH]c(-c3cc(S(=O)(=O)N4CCN(C)CC4)ccc3OCC)nc12 | 97% (inactive)
CC(Cc1ccc(O)c(O)c1)(NN)C(=O)O (stereo not given) | 111% (inactive)
CCCc1ncc(C[n+]2ccccc2C)c(N)n1 | 111% (inactive)
NCC(=O)CCC(=O)O | 77.6% (inactive)
CC(=O)O[C@H]1C[C@@H](OC(C)=O)C(C)(C)C2CC(=O)[C@]3(C)C(CC[C@@]4(C)[C@H](c5ccoc5)OC(=O)[C@H]5O[C@]543)[C@]21C (stereo not given in full) | 107% (inactive)
C=Cc1c(C)/c2[n-]/c1=C\c1[n-]c(c(CC)c1C)/C=c1\[n-]c3c(c1C)C(=O)C(C(=O)[O-])C=3c1[n-]c(c(C)c1CCC(=O)[O-])\C=2.[Cu].[Na+].[Na+] (stereo not given) | 77.9% (inactive)
CC1(C)CCCC2(C)C3C1[C@@H](O)C2(C)C[C@H]3O (stereo not given in full) | 105% (inactive)
CC1=C(C(=O)O)N2C(=O)[C@@H](NC(=O)C(N)c3ccccc3)[C@H]2SC1 (stereo not given in full) | 104% (inactive)
CCC[C@@H]1C[C@@H](C(=O)N[C@@H](C2O[C@H](SC)[C@H](O)[C@@H](O)[C@H]2O)[C@H](C)Cl)N(C)C1 (stereo not given in full) | 77.4% (inactive)
O=C1C=CC(=C(c2ccc(O)cc2)c2ccc(O)cc2)C=C1 | 105% (inactive)
COc1ccc(-c2cc(=O)c3ccccc3o2)cc1OC | 109% (inactive)
